Records with an inconclusive call do not appear. Where a call stands in place of a potency, no number is given. Activity calls are given as the source filed them. The call rests on the fitted dose curve; in most records, active means well fitted inhibition curve with a large enough effect; inconclusive means small, poorly fitted or top-dose-only effect; inactive means flat fitted curve, though single readings scatter.

In this test the test system is CRL-7250. Put plainly: qHTS assay to identify novel small-molecules to repurpose for Merkel cell carcinoma treatment (AID 1296009). Further: nearly all actives have a fitted effect of over 60% in size. Particulars: MCC and control cell lines, CellTiter-Glo viability, 72 h; series mostly up to 92 µM. The gist of the method: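 Cells were incubated with compound for 72 hr at 37 degree celsius before CellTiter-Glo addition. Luminescence was normalized with no-cell wells as full cytotoxicity and DMSO as baseline.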
For orientation: Quantitative high-throughput screening tests each substance at several concentrations.
Turning to `C[C@@H]1CC[C@@]23CC[C@]4(C)[C@@](C=CC5[C@@]6(C)CC[C@H](O)C(C)(C)C6CC[C@]54C)(OC2=O)C3[C@H]1C` (stereo partly drawn), the Potency entry is “inactive”. Still for that read-out and setting: to `COc1cc2ncnc(Nc3ccc(O)cc3)c2cc1OC` belongs “inactive”. Take `CC1(C)CC[C@]2(C(=O)O)CC[C@]3(C)C(=CCC4[C@@]5(C)C[C@@H](O)[C@H](O)[C@](C)(CO)C5CC[C@]43C)[C@@H]2[C@@H]1O` (stereo partly drawn): the Potency entry is “inactive”. Still for that read-out and setting: to `CCC(C)/C=C(C)/C=C/C1=CC2=C(Cl)C(=O)C(C)(OC(C)=O)C(=O)C2(O)C(OC)O1` (stereo not drawn) belongs “inactive”; to `Cc1ccc(Cc2c(C)nc3nc(SCC(=O)NCCN4CCNCC4)nn3c2C)cc1`, “inactive”; to `COc1cccc(OC)c1-c1cc(C(=O)N[C@@H](CC(C)C)C(=O)O)nn1-c1ccnc2cc(Cl)ccc12`, “inactive”. Still for that read-out and setting: for `CC(C)C1(O[C@@H]2O[C@H](CO)[C@@H](O)[C@H](O)[C@H]2O)CC=C(CO)CC1` (stereo partly drawn) the value was “inactive”. As to `CC(=O)OC[C@]12[C@H](OC(C)=O)[C@H](OC(=O)c3ccccc3)[C@@H]3[C@@H](OC(C)=O)[C@]1(OC3(C)C)[C@H](C)C[C@H](OC(=O)c1ccccc1)[C@@H]2OC(=O)c1ccccc1`, the Potency result is “inactive”.

For `CCC(O)C(C)C1CCC(C(C)C(=O)O)O1` (stereo not drawn), the Potency entry was “inactive”. `C[C@]1(OC(=O)/C=C/c2ccccc2)C[C@H](O)[C@]2(O)C=CO[C@@H](O[C@@H]3O[C@H](CO)[C@@H](O)[C@H](O)[C@H]3O)C12` (stereo partly drawn): the Potency entry is “inactive”.

For the molecule `C[C@H]1CC[C@H]2[C@@H](C=C[C@@](C)(O)[C@]2(C)C(=O)CCO)C1`, the Potency entry is “inactive”. Still for that read-out and setting: for `Cc1cc(-c2nncc3c(C(C)(C)C)c(OCc4ncnn4C)nn23)no1` the value was “inactive”; for `C=C1CCC[C@]2(C)C[C@]3(O)OC(=O)C(C)=C3C[C@@H]12`, “inactive”. Same read-out and setting: for `COc1ccc(CCN(C)CCCOc2nsc(-c3ccccc3)n2)cc1OC` the value was “inactive”; for `CC1=C2C(=O)C=C(CO)C2[C@H]2OC(=O)[C@H](C)[C@@H]2[C@@H](OC(=O)Cc2ccc(O)cc2)C1` (stereo partly drawn), “inactive”; for `CC(C)=CCC[C@](C)(O[C@@H]1O[C@H](CO[C@@H]2OC[C@@H](O)[C@H](O)[C@H]2O)[C@@H](O)[C@H](O)[C@H]1O)[C@H]1CC[C@]2(C)[C@@H]1[C@H](O)C[C@@H]1[C@@]3(C)CC[C@H](O[C@@H]4O[C@H](CO)[C@@H](O)[C@H](O)[C@H]4O[C@@H]4O[C@H](CO)[C@@H](O)[C@H](O)[C@H]4O)C(C)(C)[C@@H]3CC[C@]12C`, “inactive”. Still for that read-out and setting: to `Cc1ccc2c(c1)C=Cc1cc(C)ccc1C2c1cn(Cc2ccc(C(=O)Nc3nn[nH]n3)o2)c(=O)[nH]c1=S` belongs “inactive”; to `CC1CC(=O)C2C(O)(C1)CC(O)C13OC1c1c(O)cccc1C(=O)C23O` (stereo not drawn), “inactive”; to `CC(=C\C(C)O)/C=C(\C)C(=O)CC1CC(CC(N)=O)CC(=O)O1` (stereo not drawn), “inactive”.

For `COCC1OC(n2cnc3c(=O)[nH]cnc32)C(O)C1O` (stereo not drawn), the Potency entry was “inactive”. Consider `C[C@@H]1O[C@@H](O[C@@H]2[C@@H](O[C@@H]3O[C@@H](C)[C@H](O[C@@H]4OC[C@H](O)[C@H](O[C@@H]5OC[C@@H](O)[C@H](O)[C@H]5O)[C@H]4O)[C@@H](O[C@@H]4OC[C@](O)(CO)[C@H]4O)[C@H]3O)[C@H](OC(=O)[C@]34CCC(C)(C)C[C@H]3C3=CCC5[C@@]6(C)C[C@H](O)[C@H](O[C@@H]7O[C@H](CO[C@@H]8OC[C@H](O)[C@H](O)[C@H]8O)[C@@H](O)[C@H](O)[C@H]7O)C(C)(C)C6CC[C@@]5(C)[C@]3(C)C[C@H]4O)OC[C@H]2O)[C@H](O)[C@H](O)[C@H]1O` (stereo partly drawn), for which the outcome was “inactive [at 9.27 µM]”. Regarding `C=C(C)[C@@H]1CC[C@](C)(O)[C@@H](OC(=O)c2ccccc2)C1`, the Potency result was “inactive”. On the same count and under the same terms, to `COc1ccc(-c2nc(-c3ccc(-c4cccc(Cl)c4)o3)[nH]c2-c2ccc(OC)cc2)cc1` belongs “inactive”; to `COc1cc2c(cc1O)C1(Cc3ccc4c(c3C1O)OCO4)[N+](C)([O-])CC2` (stereo not drawn), “inactive”.

With `COC(=O)C1=COC(OC2OC(CO)C(O)C(O)C2O)C2C(COC(=O)/C=C/c3ccc(O)c(O)c3)C(O)C(O)C12` (stereo not drawn), the Potency result is “inactive”. On the same count and under the same terms, to `CC(C)c1c(O)ccc2c1CC[C@H]1C(C)(C)CCC[C@]21C` belongs “inactive”. `C/C=C1/[C@H](O[C@@H]2O[C@H](CO)[C@@H](O)[C@H](O)[C@H]2O)OC=C(C(=O)OC)[C@H]1CC(=O)O[C@@H]1O[C@H](CO)[C@@H](O)[C@H](O)[C@H]1O`: the Potency result is “inactive”.

Take `Clc1ccc2c(c1)C1=NCCN1c1c(-c3noc(C4CC4)n3)ncn1-2`: the Potency entry is “inactive”.

The values are drawn from PubChem BioAssay (NCATS).
